Measured values from the supplement of paper PMC11732987, “Enantioselective OTUD7B fragment discovery through chemoproteomics screening and high-throughput optimisation” (Communications Chemistry, 2025).

How the values were obtained:
Assay in all cases: log2 ratio of Biotin-Ahx-Ub-VS probe labelling (fragment/DMSO); higher = less target engagement (more negative = stronger competition), active = hit call of the paper (q ≤ 0.05, log2 ratio ≤ -1)
Details in all cases: compound concentration: 200 uM; treatment time: 3 h
USP9X = USP9X (UniProt Q93008)
Summary of the method: (§1)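 In triplicate, 495 µg of HEK293T lysate per sample was incubated with fragment at 200 µM or vehicle for 3 h. Biotin-Ahx-Ub-VS was then added to 0.5 µM final for 1 h, and labelled DUBs were captured with NeutrAvidin, digested with LysC and trypsin, and measured by diaPASEF LC-MS/MS. Data are average log2 fragment/vehicle ratios by unpaired t-test from global-median-normalised Spectronaut label-free quantities, restricted to proteins with ≥2 unique peptides.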

UniProt O00487 = target: UniProt O00487
Summary of the method: as §1

UniProt O00507 = target: UniProt O00507
Summary of the method: as §1

UniProt P51784 = target: UniProt P51784
Summary of the method: as §1

UniProt Q5T2D3 = target: T1, UniProt Q5T2D3
T1 sequence (whole entry): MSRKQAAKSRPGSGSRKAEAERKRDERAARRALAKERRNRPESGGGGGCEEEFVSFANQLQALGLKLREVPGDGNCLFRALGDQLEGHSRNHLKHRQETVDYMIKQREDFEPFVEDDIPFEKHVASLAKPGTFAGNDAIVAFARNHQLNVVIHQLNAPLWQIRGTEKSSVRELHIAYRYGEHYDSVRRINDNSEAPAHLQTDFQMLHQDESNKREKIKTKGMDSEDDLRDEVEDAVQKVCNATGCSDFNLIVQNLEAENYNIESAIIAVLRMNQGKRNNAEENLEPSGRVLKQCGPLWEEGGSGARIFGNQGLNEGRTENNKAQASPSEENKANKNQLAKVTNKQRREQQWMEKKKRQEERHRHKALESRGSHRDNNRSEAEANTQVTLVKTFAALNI
Summary of the method: as §1

UniProt Q8TE49 = target: T2, UniProt Q8TE49
T2 sequence (whole entry): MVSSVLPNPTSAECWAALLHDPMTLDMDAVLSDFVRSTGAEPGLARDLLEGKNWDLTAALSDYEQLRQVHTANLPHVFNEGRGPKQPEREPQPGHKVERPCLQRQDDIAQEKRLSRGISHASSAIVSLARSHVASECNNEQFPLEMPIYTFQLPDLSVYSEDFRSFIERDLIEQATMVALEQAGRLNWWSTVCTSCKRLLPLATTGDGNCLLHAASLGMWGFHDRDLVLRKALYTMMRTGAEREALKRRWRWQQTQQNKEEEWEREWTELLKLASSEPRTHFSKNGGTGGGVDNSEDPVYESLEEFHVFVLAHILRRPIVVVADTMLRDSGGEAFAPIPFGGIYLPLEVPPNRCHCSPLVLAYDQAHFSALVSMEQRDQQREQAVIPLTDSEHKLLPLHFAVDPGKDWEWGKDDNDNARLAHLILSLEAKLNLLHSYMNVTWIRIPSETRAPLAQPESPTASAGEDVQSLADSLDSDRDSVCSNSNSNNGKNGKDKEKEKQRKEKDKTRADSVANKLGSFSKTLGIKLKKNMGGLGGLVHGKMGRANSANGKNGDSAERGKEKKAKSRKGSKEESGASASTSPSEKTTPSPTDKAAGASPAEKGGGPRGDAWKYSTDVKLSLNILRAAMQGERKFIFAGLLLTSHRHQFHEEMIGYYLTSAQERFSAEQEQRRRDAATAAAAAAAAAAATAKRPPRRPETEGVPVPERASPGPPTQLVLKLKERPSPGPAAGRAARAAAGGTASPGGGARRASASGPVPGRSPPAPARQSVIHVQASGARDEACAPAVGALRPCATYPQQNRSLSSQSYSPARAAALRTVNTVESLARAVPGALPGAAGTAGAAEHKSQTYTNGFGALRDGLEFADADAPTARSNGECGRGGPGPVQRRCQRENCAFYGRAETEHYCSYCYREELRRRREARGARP
Summary of the method: as §1

UniProt Q9P2H5 = target: T3, UniProt Q9P2H5
T3 sequence (whole entry): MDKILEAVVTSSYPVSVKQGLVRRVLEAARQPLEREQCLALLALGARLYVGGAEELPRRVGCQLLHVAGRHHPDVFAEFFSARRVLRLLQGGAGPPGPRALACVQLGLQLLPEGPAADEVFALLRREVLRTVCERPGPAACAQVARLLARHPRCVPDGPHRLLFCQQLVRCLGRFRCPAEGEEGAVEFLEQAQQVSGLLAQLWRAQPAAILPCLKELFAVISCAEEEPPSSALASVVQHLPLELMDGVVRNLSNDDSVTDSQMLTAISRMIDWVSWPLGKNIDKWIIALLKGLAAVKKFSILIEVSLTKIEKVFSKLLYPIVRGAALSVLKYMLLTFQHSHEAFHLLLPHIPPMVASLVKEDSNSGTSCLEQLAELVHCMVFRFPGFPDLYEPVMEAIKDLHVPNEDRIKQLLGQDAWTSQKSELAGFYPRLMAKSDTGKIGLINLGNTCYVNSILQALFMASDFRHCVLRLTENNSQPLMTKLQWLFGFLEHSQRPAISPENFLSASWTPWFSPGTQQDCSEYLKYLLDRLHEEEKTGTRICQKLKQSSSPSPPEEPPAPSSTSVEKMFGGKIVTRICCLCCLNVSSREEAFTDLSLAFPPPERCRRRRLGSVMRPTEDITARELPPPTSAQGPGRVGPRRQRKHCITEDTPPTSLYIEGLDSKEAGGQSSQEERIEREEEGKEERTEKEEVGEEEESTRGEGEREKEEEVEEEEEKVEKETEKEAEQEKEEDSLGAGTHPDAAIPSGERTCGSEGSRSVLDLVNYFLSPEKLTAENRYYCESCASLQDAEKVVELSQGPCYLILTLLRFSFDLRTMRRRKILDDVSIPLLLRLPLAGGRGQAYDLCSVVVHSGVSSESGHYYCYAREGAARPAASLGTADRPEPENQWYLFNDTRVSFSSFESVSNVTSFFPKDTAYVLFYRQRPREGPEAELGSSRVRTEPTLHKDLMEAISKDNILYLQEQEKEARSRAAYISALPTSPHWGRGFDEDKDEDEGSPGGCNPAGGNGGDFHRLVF
Summary of the method: as §1

UniProt Q9UGI0 = target: T4, UniProt Q9UGI0
T4 sequence (whole entry): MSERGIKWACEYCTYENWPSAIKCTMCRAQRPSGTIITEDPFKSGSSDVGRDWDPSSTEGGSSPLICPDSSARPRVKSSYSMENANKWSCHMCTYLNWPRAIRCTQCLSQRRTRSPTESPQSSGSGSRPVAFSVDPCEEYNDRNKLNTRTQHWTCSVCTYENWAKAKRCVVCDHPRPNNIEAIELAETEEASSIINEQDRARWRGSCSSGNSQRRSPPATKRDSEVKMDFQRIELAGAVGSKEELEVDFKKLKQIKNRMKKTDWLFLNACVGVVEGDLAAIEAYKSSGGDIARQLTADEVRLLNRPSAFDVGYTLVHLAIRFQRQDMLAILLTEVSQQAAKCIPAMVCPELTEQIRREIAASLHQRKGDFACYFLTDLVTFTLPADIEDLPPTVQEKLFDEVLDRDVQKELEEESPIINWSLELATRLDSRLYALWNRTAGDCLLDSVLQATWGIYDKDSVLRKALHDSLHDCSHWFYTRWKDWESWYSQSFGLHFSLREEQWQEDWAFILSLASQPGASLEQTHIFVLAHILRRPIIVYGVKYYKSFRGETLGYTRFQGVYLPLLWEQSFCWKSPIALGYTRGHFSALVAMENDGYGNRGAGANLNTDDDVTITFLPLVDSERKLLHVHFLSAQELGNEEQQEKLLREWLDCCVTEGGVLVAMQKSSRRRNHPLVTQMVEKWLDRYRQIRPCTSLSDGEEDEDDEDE
Summary of the method: as §1

YOD1 = target: T5, YOD1 (UniProt Q5VVQ6)
T5 sequence (whole entry): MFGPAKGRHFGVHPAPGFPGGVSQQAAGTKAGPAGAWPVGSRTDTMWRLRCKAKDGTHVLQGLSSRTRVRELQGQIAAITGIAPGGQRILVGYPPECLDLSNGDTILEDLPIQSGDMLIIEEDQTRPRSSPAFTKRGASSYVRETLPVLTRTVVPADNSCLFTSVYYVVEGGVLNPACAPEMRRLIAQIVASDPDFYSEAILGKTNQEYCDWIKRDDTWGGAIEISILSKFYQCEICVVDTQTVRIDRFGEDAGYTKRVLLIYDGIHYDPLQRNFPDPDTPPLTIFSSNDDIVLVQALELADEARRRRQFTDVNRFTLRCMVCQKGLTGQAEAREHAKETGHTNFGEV
Summary of the method: as §1

Measured: log2 ratio of Biotin-Ahx-Ub-VS probe labelling

Sequence of UniProt O00487 (O00487 whole entry): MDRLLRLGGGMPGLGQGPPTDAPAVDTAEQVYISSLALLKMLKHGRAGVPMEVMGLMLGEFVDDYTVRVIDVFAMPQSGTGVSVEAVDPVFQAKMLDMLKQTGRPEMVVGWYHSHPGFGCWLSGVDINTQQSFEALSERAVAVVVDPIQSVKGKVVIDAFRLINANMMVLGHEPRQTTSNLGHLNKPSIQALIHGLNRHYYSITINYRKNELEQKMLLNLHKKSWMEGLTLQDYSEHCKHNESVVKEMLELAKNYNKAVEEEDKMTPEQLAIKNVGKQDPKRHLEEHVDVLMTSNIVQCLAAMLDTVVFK
Sequence of USP9X (Q93008 whole entry, the tested form may be a part): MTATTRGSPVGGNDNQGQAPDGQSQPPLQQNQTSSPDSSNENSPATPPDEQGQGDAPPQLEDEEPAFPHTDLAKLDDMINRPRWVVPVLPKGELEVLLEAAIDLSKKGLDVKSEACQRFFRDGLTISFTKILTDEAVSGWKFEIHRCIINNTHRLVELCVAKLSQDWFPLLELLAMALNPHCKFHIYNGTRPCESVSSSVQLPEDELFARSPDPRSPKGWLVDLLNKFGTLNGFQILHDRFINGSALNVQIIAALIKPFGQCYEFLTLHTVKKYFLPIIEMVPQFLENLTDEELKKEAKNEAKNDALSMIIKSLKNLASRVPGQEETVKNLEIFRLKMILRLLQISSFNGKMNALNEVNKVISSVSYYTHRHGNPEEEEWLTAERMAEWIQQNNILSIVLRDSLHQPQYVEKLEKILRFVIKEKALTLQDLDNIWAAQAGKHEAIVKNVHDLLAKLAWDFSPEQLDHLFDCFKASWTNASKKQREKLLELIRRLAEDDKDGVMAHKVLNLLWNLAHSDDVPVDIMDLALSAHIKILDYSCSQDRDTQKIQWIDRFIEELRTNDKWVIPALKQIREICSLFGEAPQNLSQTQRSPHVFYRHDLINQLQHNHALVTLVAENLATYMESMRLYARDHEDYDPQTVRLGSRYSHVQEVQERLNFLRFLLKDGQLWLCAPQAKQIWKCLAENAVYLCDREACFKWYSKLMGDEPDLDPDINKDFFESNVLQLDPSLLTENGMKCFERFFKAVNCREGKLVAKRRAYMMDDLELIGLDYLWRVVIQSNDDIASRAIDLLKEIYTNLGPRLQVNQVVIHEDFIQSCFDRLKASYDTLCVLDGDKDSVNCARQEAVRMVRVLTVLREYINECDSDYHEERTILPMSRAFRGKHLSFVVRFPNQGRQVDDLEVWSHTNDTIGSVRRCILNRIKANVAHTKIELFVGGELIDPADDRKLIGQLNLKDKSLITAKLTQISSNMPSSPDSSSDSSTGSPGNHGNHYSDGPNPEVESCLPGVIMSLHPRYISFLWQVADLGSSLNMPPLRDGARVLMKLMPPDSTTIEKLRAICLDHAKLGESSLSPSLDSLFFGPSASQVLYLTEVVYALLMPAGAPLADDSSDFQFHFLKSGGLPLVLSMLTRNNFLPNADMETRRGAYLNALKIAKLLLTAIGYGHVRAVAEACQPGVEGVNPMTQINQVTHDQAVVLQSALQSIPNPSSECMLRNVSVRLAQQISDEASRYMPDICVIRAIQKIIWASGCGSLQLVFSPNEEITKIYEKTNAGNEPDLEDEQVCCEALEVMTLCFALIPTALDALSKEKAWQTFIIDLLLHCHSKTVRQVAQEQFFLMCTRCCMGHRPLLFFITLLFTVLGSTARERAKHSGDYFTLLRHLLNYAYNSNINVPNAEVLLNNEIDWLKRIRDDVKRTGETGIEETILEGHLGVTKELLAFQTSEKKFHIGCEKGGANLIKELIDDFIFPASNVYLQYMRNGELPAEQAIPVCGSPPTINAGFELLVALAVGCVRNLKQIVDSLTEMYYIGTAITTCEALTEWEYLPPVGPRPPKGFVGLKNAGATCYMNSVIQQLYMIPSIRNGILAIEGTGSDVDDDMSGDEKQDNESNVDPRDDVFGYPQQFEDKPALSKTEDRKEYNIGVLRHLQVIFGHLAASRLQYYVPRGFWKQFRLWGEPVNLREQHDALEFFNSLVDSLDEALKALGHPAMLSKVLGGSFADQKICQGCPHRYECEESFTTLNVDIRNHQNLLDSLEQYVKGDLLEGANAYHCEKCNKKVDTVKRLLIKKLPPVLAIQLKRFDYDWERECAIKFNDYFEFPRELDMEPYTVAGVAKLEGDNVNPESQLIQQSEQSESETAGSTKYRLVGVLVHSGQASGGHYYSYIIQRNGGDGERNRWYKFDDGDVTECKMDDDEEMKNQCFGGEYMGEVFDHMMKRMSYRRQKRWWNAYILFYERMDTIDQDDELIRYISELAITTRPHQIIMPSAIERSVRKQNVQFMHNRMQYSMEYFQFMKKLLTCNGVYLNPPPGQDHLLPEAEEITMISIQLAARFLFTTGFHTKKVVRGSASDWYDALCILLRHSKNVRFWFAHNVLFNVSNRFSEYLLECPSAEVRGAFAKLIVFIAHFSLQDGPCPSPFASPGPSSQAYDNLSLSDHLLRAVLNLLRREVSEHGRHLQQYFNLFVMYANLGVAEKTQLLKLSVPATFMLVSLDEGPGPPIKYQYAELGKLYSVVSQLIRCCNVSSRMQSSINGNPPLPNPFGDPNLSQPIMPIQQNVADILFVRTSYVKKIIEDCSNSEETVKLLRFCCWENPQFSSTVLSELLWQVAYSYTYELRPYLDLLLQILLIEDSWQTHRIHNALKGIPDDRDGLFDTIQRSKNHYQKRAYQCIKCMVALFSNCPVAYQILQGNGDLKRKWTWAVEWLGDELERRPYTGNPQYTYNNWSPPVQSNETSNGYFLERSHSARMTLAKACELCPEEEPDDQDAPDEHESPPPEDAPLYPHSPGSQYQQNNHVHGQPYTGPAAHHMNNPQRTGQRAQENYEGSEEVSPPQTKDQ
Sequence of UniProt P51784 (P51784 whole entry): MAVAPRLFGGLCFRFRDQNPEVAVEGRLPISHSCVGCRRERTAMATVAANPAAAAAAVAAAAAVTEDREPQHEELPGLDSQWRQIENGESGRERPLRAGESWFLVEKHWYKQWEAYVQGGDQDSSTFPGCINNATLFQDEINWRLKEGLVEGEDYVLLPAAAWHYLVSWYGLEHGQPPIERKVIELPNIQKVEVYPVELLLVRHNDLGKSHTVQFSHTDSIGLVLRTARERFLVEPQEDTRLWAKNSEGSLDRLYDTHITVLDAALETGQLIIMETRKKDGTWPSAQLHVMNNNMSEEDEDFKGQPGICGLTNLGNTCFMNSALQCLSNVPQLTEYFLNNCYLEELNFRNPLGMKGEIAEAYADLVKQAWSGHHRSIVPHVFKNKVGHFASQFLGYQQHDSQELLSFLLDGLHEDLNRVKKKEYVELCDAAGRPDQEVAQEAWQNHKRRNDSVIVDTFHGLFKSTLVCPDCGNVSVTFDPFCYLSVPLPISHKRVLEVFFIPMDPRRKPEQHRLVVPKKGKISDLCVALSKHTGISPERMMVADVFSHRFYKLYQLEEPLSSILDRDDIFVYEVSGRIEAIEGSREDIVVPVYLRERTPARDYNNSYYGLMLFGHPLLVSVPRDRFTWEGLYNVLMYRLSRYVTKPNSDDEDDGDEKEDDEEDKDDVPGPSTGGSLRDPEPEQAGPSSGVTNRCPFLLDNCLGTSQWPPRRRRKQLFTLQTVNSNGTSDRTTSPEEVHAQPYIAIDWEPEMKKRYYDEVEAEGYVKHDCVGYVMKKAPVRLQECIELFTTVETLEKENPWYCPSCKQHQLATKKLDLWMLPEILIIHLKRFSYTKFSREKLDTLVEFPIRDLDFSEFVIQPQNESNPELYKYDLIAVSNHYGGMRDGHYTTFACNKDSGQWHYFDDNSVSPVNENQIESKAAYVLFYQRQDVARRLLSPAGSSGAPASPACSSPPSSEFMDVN

Cc1ccc(N2CCC(NC(=O)CCl)C2=O)cc1 (centres undefined)
inactive: USP9X -0.0231 | UniProt O00487 -0.129 | UniProt O00507 0.561 | UniProt P51784 0.0347 | UniProt Q5T2D3 -0.0872 | UniProt Q8TE49 -0.518 | UniProt Q9P2H5 -0.134 | UniProt Q9UGI0 0.0412 | YOD1 0.132
